Our source for the composite z-score and z-score values is PubChem BioAssay.

Assay [1] has as its system Wnt5a (protein binding on small-molecule microarray). In words: small molecules binding Wnt5a protein – biophysical, small-molecule microarray, 635/667 nm fluorescence, primary screen (AID 1142).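 Further: fluorescence read at 667 nm with signal to noise per printed feature.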 As to conditions: 635 nm fluorescence, higher = more signal.
Assay [2] is described as follows: ATP-based viability of Huh7 replicon cells – cell-based, CellTiter-Glo luminescence, basal, 48 h, cytotoxicity control for HCV replication inhibitor project, primary screen (AID 1143).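 Further: Huh7 hepatoma cells carrying a hepatitis C replication reporter with no stimulus; test concentration not given here.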 The note with it: higher = more signal, called active from +8 up or from −8 down. Background: A replicon is a self-replicating genome or part of one, used to study replication in cells.

Assay [3] is described as follows: Pseudomonas biofilm growth suppression – PAO1 strain, BacTiter-Glo luminescence, LB-PBS, primary screen (AID 1144). As to conditions: P. aeruginosa PAO1 biofilm, 12 h, higher = more signal.
Assay [4] can be described thus: basal CRE-LacZ reporter activity in PC12 – cell-based, unstimulated, primary screen (AID 1145). The note with it: no forskolin, luminescence, 4.5 h, higher = more signal, called active from +8 up or from −8 down.
Assay [5] can be described thus: forskolin-driven CRE-LacZ activity in PC12 – cell-based, CRE-LacZ reporter, forskolin-stimulated, primary screen (AID 1146).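 Further: PC12 cells with 6xCRE LacZ reporter stimulated by forskolin 10 µM; beta-galactosidase reporter signal reflecting CREB driven transcription.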 As to conditions: luminescence, 4.5 h, higher = more signal, called active from +8 up or from −8 down.
Assay [6] has as its target Streptavidin (Streptomyces avidinii) (UniProt P22629). Put plainly: compounds binding control protein streptavidin – biophysical, small-molecule microarray, 635/667 nm fluorescence, artefact control for SMM compound annotation, primary screen (AID 1147).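 Further: signal reflects streptavidin binding to arrayed compounds as a control protein.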 The note with it: higher = more signal.
Assay [7] is described as follows: probe aInhba binding on compound microarray – biochemical, small-molecule microarray, 635/667 nm fluorescence, primary screen (AID 1148).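 Further: score merges 667nm spot fluorescence with signal-to-noise for antibody binding to printed compounds.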 As to conditions: higher = more signal.
For assay [8], the target named is Torsin-1A (Homo sapiens) (UniProt O14656). In words: TOR1A wild-type binding on microarray – cell lysate, small-molecule microarray, lysate, 635/667 nm, primary screen (AID 1149). As to conditions: COS7 hTOR1A-WT lysate, 635 nm fluorescence, higher = more signal.
Assay [9] has the same target. Put plainly: torsin A mutant lysate binding on microarrays – cell lysate, small-molecule microarray, COS7 lysate, 635/667 nm fluorescence, primary screen (AID 1150).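 Further: score pools 667 nm emission and signal to noise measuring lysate protein binding.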 The note with it: COS7 hTOR1A mutant lysate, 635 nm fluorescence, higher = more signal.
The subject of assay [10] is Sonic hedgehog protein (Shh). In words: Sonic hedgehog microarray binding compounds – biochemical, small-molecule microarray, 635/667 nm fluorescence, primary screen (AID 1151).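 Further: Shh protein binding to compounds spotted on small-molecule microarray slides; score combines spot fluorescence intensity with signal-to-noise across triplicate slides.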 As to conditions: 635 nm fluorescence, higher = more signal.

The source made the active and inactive calls. Unless noted, how the calls were made is not given here.

Chain of Torsin-1A (Homo sapiens) (O14656 whole entry, looked up): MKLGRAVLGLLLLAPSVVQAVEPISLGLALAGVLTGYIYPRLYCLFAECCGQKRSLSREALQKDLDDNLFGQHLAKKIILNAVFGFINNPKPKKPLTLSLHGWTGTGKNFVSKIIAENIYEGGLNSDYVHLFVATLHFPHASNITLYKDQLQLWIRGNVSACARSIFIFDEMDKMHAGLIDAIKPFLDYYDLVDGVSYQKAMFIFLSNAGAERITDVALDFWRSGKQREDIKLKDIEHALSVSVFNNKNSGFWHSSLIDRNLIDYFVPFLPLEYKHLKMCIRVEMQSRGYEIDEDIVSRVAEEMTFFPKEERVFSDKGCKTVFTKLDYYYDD
Chain of Streptavidin (Streptomyces avidinii) (P22629 whole entry, looked up): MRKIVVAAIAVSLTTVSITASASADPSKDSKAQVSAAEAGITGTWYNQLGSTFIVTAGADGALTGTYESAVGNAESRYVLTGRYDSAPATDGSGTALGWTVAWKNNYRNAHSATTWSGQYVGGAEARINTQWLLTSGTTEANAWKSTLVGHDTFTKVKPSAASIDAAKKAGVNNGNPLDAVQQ

For `COC(=O)[C@@]1(Cc2ccc(F)cc2)[C@H]2c3cc(C(=O)N(C)C)n(Cc4ccc(OC(F)(F)F)cc4)c3C[C@H]2CN1C(=O)c1ccccc1`, the composite z-score was 0.0007 in assay [1]; 0.686 in assay [6]; 0.0633 in assay [7]; 0.296 in the assay with Torsin-1A (Homo sapiens) [8]; 0.569 with Torsin-1A (Homo sapiens) [9]; -0.817 in assay [10]. The z-score in assay [2] was 0.875 (inactive); in assay [3], -0.362 (inactive); in [4], 0.397 (inactive); in [5], 0.391 (inactive).

In the case of `COC(=O)[C@@]1(Cc2ccc(OC)cc2)[C@H]2c3cc(C(=O)N(C)C)n(Cc4ccc(C)o4)c3C[C@H]2CN1C(=O)c1ccccc1`, the composite z-score was 0.331 in assay [1]; 0.57 in [6]; 0.112 in assay [7]; -0.0657 with Torsin-1A (Homo sapiens) [8]; 0.567 in the assay with Torsin-1A (Homo sapiens) [9]; -0.797 in [10]. Besides, the z-score in [2] was -1.93 (inactive); in assay [3], 1.15 (inactive); in assay [4] it was -0.568 (inactive); in assay [5] it was -0.46 (inactive).

With `COCCOC(=O)N1C(=O)[C@@]2(c3cc(C#CC4(O)CCCCCC4)ccc31)[C@H](c1ccc(O)cc1)N1[C@H](c3ccccc3)[C@H](c3ccccc3)OC(=O)[C@H]1[C@@H]2C(=O)N1CCN(c2ncccn2)CC1`, the composite z-score in assay [1] was 0.623; in assay [6] it was 1.33; in assay [7] it was -0.0918; with Torsin-1A (Homo sapiens) [8], 0.49; in the assay with Torsin-1A (Homo sapiens) [9], 0.813; in [10] it was 0.185. For the same molecule, the z-score in [2] is -1.53 (inactive); in [3] it was -0.127 (inactive); in [4] it was -0.141 (inactive); in assay [5] it was 0.0053 (inactive).

On to `COCC(=C=CC[C@H](O)c1ccccc1OCCO)C[C@H](O)c1ccccn1`, for which the composite z-score in assay [1] was 0.0611; in [6], -0.303; in assay [7] it was -0.154; with Torsin-1A (Homo sapiens) [8] it was -0.556; with Torsin-1A (Homo sapiens) [9] it was 0.71; in assay [10], 0.43. Moreover, the z-score in assay [2] was -0.0701 (inactive); in [3], -0.214 (inactive); in assay [4] it was 1.04 (inactive); in assay [5], 0.126 (inactive).

On to `COc1ccc(C#Cc2ccc3c(c2)[C@]2(C(=O)N3)[C@H](c3ccc(OCCO)cc3)N3[C@H](c4ccccc4)[C@H](c4ccccc4)OC(=O)[C@H]3[C@@H]2C(=O)NC[C@H](O)c2ccccc2)cc1`, for which the composite z-score in [1] was 0.501; in [6], 0.777; in assay [7] it was 0.122; with Torsin-1A (Homo sapiens) [8], -0.0854; in the assay with Torsin-1A (Homo sapiens) [9], 0.327; in assay [10] it was 1.32. In addition, the z-score in assay [2] was -2.47 (inactive); in assay [3], -0.506 (inactive); in [4], -0.491 (inactive); in assay [5], -0.808 (inactive).

Consider `CCOC(=O)C[C@H]1[C@H](OC(=O)Cc2ccc3c(c2)OCO3)[C@@H](NC(=O)c2ccc3ccccc3n2)c2cc(OCCCO)ccc2N1C(=O)c1ccc2ccccc2n1`, for which the composite z-score in [1] is 0.593; in assay [6], 0.363; in [7], -0.128; in the assay with Torsin-1A (Homo sapiens) [8] it was 0.451; with Torsin-1A (Homo sapiens) [9], 0.339; in assay [10], 0.301. The z-score was -1.23 (inactive) in assay [2], -1.4 (inactive) in assay [3], 6.51 (inactive) in [4] and -1.03 (inactive) in assay [5].

`C=CCNC(=O)[C@@H]1[C@H]2C(=O)O[C@H](c3ccccc3)[C@H](c3ccccc3)N2[C@H](c2ccc(O)cc2)[C@@]12C(=O)N(C(=O)OCCOC)c1ccc(C#CC3=CCCCC3)cc12`: the composite z-score was 0.432 in assay [1]; 0.268 in [6]; 0.0705 in assay [7]; 0.87 with Torsin-1A (Homo sapiens) [8]; 0.686 in the assay with Torsin-1A (Homo sapiens) [9]; 1.86 in [10]. Also, the z-score in [2] was -2.12 (inactive); in assay [3] it was 0.411 (inactive); in assay [4], 0.346 (inactive); in [5], -0.0705 (inactive).

`COCCOC(=O)N1C(=O)[C@@]2(c3cc(C#CCNC(N)=O)ccc31)[C@H](C(N)=O)[C@H]1C(=O)O[C@H](c3ccccc3)[C@H](c3ccccc3)N1[C@@H]2c1ccccc1OCCO`: the composite z-score in assay [1] was found to be 0.273; in assay [6], 0.0571; in [7], 0.183; with Torsin-1A (Homo sapiens) [8] it was 0.112; in the assay with Torsin-1A (Homo sapiens) [9], 0.25; in [10] it was 0.878. Moreover, the z-score is 0.406 (inactive) in assay [2], -0.0139 (inactive) in assay [3], -0.465 (inactive) in [4] and 0.0355 (inactive) in assay [5].

In the case of `CCCCC(CC)C(O)C1C=CC2C(=O)N(C)C(=O)C2N1Nc1ccccc1` (stereo not given), the composite z-score in assay [1] is 0.122; in assay [6], 0.454; in [7] it was 0.017; in the assay with Torsin-1A (Homo sapiens) [8] it was -0.111; with Torsin-1A (Homo sapiens) [9] it was 0.254; in assay [10], -0.76. Also, the z-score is 0.136 (inactive) in assay [2], -0.152 (inactive) in assay [3], -0.14 (inactive) in assay [4] and 0.184 (inactive) in [5].

Regarding `C=C[C@@H](OC)[C@H](OC(=O)Nc1ccc(OC)cc1)c1ccc(O)c(F)c1`, the composite z-score is -0.182 in assay [1]; -0.938 in assay [6]; -0.197 in assay [7]; 0.281 with Torsin-1A (Homo sapiens) [8]; -0.278 in the assay with Torsin-1A (Homo sapiens) [9]; 1.96 in [10]. The z-score in assay [2] was -2.63 (inactive); in [3] it was -0.238 (inactive); in assay [4], 2.21 (inactive); in assay [5] it was 1.53 (inactive).

In the case of `CN(C)C(=O)[C@]1(CCC(=O)OC(C)(C)C)N=C(c2ccc(OCCCO)cc2)O[C@@H]1c1ccccc1CN=[N+]=[N-]`, the composite z-score is 1.44 in [1]; 0.588 in assay [6]; -0.071 in [7]; 1.53 with Torsin-1A (Homo sapiens) [8]; 1.24 in the assay with Torsin-1A (Homo sapiens) [9]; -0.646 in [10]. Besides, the z-score is -1.5 (inactive) in assay [2], -1.42 (inactive) in [3], -0.744 (inactive) in assay [4] and -0.147 (inactive) in assay [5].

Consider `COc1ccc(CCNC(=O)[C@@]2(Sc3ccc(C)cc3)CC(=O)N(Cc3ccccc3C(F)(F)F)[C@@H]2c2ccc(CO)cc2I)cc1`, for which the composite z-score in [1] was -0.0049; in assay [6] it was -0.975; in [7] it was 0.0714; with Torsin-1A (Homo sapiens) [8] it was -1.13; with Torsin-1A (Homo sapiens) [9] it was -0.702; in assay [10], -0.649. The z-score is -1.53 (inactive) in assay [2], 1.02 (inactive) in assay [3], 0.362 (inactive) in [4] and 2.7 (inactive) in [5].

Consider `Cc1ccc(S[C@]2(C(=O)NCCN3CCOCC3)CC(=O)N(Cc3ccccc3Cl)[C@@H]2c2ccc(CO)cc2I)cc1`, for which the composite z-score in [1] was 0.0976; in assay [6], -0.343; in assay [7], 0.658; with Torsin-1A (Homo sapiens) [8], -1.69; with Torsin-1A (Homo sapiens) [9], 0.75; in [10] it was -0.316. The z-score in assay [2] was -2.1 (inactive); in assay [3], -0.0266 (inactive); in [4] it was -0.581 (inactive); in assay [5] it was 0.631 (inactive).

On to `C=C(COC)/C(=C/C[C@H](OC(=O)c1ccncc1)c1ccc(CO)o1)c1cnc2ccccc2c1`, for which the composite z-score in assay [1] is 0.304; in assay [6], 1.16; in assay [7], -0.0933; with Torsin-1A (Homo sapiens) [8] it was 0.299; with Torsin-1A (Homo sapiens) [9], 0.732; in assay [10], 2.07. The z-score in [2] is 0.114 (inactive); in [3], -0.268 (inactive); in assay [4], 0.303 (inactive); in assay [5], -0.499 (inactive).

As to `CCCN1C(=O)[C@@]2(Cc3ccccc31)N=C(c1ccc(OCCCO)cc1)O[C@H]2c1ccccc1`, the composite z-score in assay [1] is 1.16; in [6], 0.469; in assay [7], -0.016; with Torsin-1A (Homo sapiens) [8], 1.71; with Torsin-1A (Homo sapiens) [9], 1.34; in assay [10], 1.01. Further, the z-score in [2] is -3.36 (inactive); in assay [3], 0.849 (inactive); in assay [4], 2.07 (inactive); in assay [5], -0.0414 (inactive).
